Laboratory results published in PubChem BioAssay AID1053197 (The Scripps Research Institute Molecular Screening Center, 2014).
Values joined by “and” are separate entries in the source; they are usually repeats but may differ in a detail not shown here. Equal entries are not always repeated. Hit rate of the full screen: of about 370,000 compounds, about 2,600 (0.7%) were called active. The list comes from a sample in which actives are over-represented; it also holds similar structures and randomly drawn compounds. Values without a mark were called inactive.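 The calls were made as follows: active = inhibition above a cutoff: mean of compounds within the control limits plus 3 SD of those (cut at about 17% in these data); inactive = the rest.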

Biological target: Sialate O-acetylesterase (Homo sapiens) (UniProt Q9HAT2)
Experiment: blockers of sialate O-acetylesterase activity-probe labeling – biochemical, fluorescence polarization, FP-Rh probe, 1536-well HTS, primary screen (AID 1053197);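 also: 0% = plate median of compound wells and 100% = probe without SIAE protein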
Conditions: SIAE FP-Rh probe binding, at 9.66 µM, hits give high values

Chain of Sialate O-acetylesterase (Homo sapiens) (Q9HAT2 whole entry, looked up): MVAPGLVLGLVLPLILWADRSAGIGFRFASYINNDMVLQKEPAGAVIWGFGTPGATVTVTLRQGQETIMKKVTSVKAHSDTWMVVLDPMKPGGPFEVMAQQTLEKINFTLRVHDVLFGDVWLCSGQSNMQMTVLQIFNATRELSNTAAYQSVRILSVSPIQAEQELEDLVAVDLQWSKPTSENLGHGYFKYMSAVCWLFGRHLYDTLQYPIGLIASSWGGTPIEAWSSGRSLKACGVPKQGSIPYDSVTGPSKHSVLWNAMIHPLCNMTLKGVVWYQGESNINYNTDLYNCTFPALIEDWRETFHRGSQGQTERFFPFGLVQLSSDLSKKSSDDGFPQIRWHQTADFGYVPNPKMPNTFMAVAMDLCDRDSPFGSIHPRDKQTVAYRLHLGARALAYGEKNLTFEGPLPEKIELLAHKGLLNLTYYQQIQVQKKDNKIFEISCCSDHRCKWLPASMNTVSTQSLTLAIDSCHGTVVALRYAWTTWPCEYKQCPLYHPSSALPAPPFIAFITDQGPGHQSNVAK

| Compound | inhibition |
| --- | --- |
| CC(C)c1ccc(-n2c(O)c(/C=N/N3CCOCC3)c(=O)[nH]c2=S)cc1 | 24.9% (active) |
| CN(C)C(=O)Oc1cc(OC(=O)N(C)C)cc(C(O)CNC(C)(C)C)c1 (stereo not given) | -1.59% and 2.18% |
| CCOC(=O)C1(CCc2ccccc2)CCN(Cc2ccco2)CC1 | 2.93% |
| CCN(CC)C(=O)c1ccc(NC(=O)c2sccc2-c2ccccc2)cc1 | -4.91% |
| Cc1cccc(-n2c(O)c(/C=N/N3CCOCC3)c(=O)[nH]c2=S)c1 | 1.16% |
| O=S(=O)(c1ccccc1)N1CCC2CCNC2C1 (stereo not given) | -2.28% |
| Cc1cc(C(=O)OCC(=O)Nc2c(F)cccc2F)c(C)n1C1CC1 | -0.24% |
| c1cc2c(c(NC3=NCCCS3)c1)CCCC2 | 2.24% |
| O=c1[nH]c(=S)n(C2CC2)c(O)c1/C=N/N1CCOCC1 | -9.2% |
| Nc1ccc(C(=O)N/N=C2/CN3CCC2CC3)cc1 | 21.4% (active) |
| Cc1cc(C=C2C(=O)NC(=O)NC2=O)c(C)n1-c1ccncc1 | 17.8% (active) |
| COC(=O)COc1cc(C)cc2oc(=O)c3c(c12)CCCC3 | -2.75% |
| CO[C@H]([C@H](C)/C=C/N(C)C=O)[C@@H](C)C(=O)CC[C@H](C)[C@H](O)[C@H](C)[C@H]1OC(=O)/C=C/C(C)=C/[C@H](O)[C@H](OC)C[C@@H]2C=CC[C@@H](C[C@H](OC)[C@@]3(CO3)[C@@H](OC)C[C@@H](OC)[C@@H]1C)O2 | 9.94% |
| Cc1ccnc(-n2c(C)cc(/C=C3\C(=O)NC(=S)N(C)C3=O)c2C)c1 | 0.93% |
| COC(=O)C1=C(c2ccc(F)cc2OCc2ccccc2)C[C@@H]2CC[C@H]1N2C(=O)NCc1ccc2[nH]ccc2c1 | -4.35% |
